Screen size: about 300,000 compounds; about 37,000 (12%) were called active. This is one part of a sample in which actives are shown more often than they occur. Unmarked numbers belong to inactive results. No stated cut-off is given here; in the data, active means max response mostly above about 13% (no sharp cut-off); inactive means mostly below about 14%.
Assay: Cycloheximide Counterscreen for Small Molecule Inhibitors of Shiga Toxin; further: read at 38.3 µM for the half of the compounds with a filed dose; 0% is about no effect
Conditions: cell reporter, cycloheximide protein synthesis inhibition counterscreen; hits give high values

| Compound | max response |
| --- | --- |
| CC1CN(C(=O)CCC(=O)NCCCN2CCC(Cc3ccccc3)CC2)c2cc(Cl)ccc2O1 (configuration not stated) | -3.45% |
| COc1cc2c(cc1OC)/C(=C/C(=O)c1ccc(NC(C)=O)cc1)NCC2 | -5.05% |
| O=S(=O)(N/N=C\c1cccn1-c1ccccc1)c1ccc2ccccc2c1 | -3.05% |
| CS(=O)(=O)N(CC(=O)N/N=C/c1ccccn1)c1ccc(Oc2ccccc2)cc1 | 8.35% |
| O=C(NCCN1C(=O)S/C(=C\c2cccnc2)C1=O)c1ccc(S(=O)(=O)N2CCCC2)cc1 | 7.82% |
| CN(C(=O)CSc1nnc(-c2n[nH]c3ccccc23)o1)c1ccccc1 | 15.1% (active) |
| CC(C)C(=O)Nc1cccc(C(=O)Nc2ccc3c(c2)OCO3)c1 | 58.7% (active) |
| CCOC(=O)c1cnc2ccc(F)cc2c1Nc1ccc2c(c1)OCCO2 | 32.3% (active) |
| C/C(=N\N=C(N)N)c1ccc(Cl)cc1 | -3.34% |
| Cc1cc2c(cc1S(=O)(=O)CCC(=O)NCc1ccccc1)OCC(=O)N2 | -1.02% |
| COc1cccc(/C=N/NC(=O)c2[nH]nc3c2CCc2ccccc2-3)c1O | 6.14% |
| CCCc1cc(C(=O)N2CCCC(CO)(CCCc3ccccc3)C2)n(C)n1 (configuration not stated) | 9.31% |
| C[N+](C)(C)CCNC(=O)c1cc[n+](Cc2ccccc2)c(/C=N/O)c1 | -2.41% |
| Cc1noc(C)c1S(=O)(=O)Nc1ccc(C(=O)N2CCN(c3ccc(F)cc3)CC2)cc1 | 11.8% |
| OC(COCC1COc2ccccc2O1)CN1CCN(c2ccc(F)cc2)CC1 (configuration not stated) | -1.11% |
| COc1ccc(OC)c(NC(=O)c2cccc(S(=O)(=O)N3CCN(C(C)=O)CC3)c2)c1 | -2.4% |
| CCS(=O)(=O)N1Cc2ccccc2CC1C(=O)Nc1nc2ccc(F)cc2s1 (configuration not stated) | 77.8% (active) |
| CCC(C)(C)C1CCC(=NNC(=O)c2ccc(Br)o2)CC1 (configuration not stated) | 44.3% (active) |
| O=C(Cc1coc2ccc3ccccc3c12)NCc1cccs1 | 11.8% (active) |
| COc1ccc(CS(=O)/C(Cl)=C(/Cl)C(=O)Nc2ccc(OC)nc2)cc1 (configuration not stated) | -16.6% |
| CCCC(=O)N1c2ccccc2NC2=C(C(=O)CCC2)C1c1ccc(F)cc1 (configuration not stated) | -1.45% |
| O=c1c(Cl)c(NC2CC2)cnn1-c1ccccc1 | 31.2% (active) |
| CCN1CCN(C(=O)CCN2C(=O)c3ccccc3C2=O)CC1 | -1.33% |
| CCOC(=O)[C@@H]1[C@H]2COc3cc(OC)ccc3[C@H]2N2C(=O)N(c3ccc(F)cc3)C(=O)[C@]12C | 0.485% |

| Compound | max response |
| --- | --- |
| Cc1oc(-c2ccccc2Cl)[n+]([O-])c1C | -1.24% |
| COC(=O)c1c(CCl)noc1C(=O)NC(C)C | -0.666% |
| CN(C)c1nc(=Nc2cccc(Cl)c2)ss1 | 24.1% (active) |
| COc1cccc(C(C(=O)NC2CCCC2)N(C(=O)c2ccco2)c2cccc(C(C)=O)c2)c1OC (configuration not stated) | 3.33% |
| CC[C@H](C)[C@H](NC(=O)[C@@H](N)CCC(=O)O)C(=O)N[C@@H](CC(C)C)C(=O)N[C@@H](CC(=O)O)C(=O)N[C@H](C(=O)N1CCC[C@H]1C(=O)N[C@@H](CO)C(=O)N[C@H](C(=O)O)[C@@H](C)O)C(C)C | 0.56% |
| COc1ccc(S(=O)(=O)N(C)C)cc1NC(=O)CSc1ncccn1 | 8.4% |
| COc1ccc(NC(=O)C(CC(C)C)NC(=O)C2CCC(C)CC2)cc1 (configuration not stated) | 6.1% |
| CS(=O)(=O)c1ccc2nc(NC(=O)C3CCCCC3)sc2c1 | 9.31% |
| Cc1nc(N2CCN(c3ccccn3)CC2)c2c(C)c(C(=O)Nc3ccc(F)cc3)sc2n1 | 1.78% |
| COc1ccc(CN(C)C(C)C(=O)NC2CCCc3ccccc32)cc1 (configuration not stated) | 4.63% |
| Cc1ccc(S(=O)(=O)NCCCn2ccnc2)cc1C(=O)NC(C)C | -2.94% |
| O=C(Nc1ccc2c(c1)OCCO2)C(c1ccc(F)cc1)N1CCCCC1 (configuration not stated) | -0.355% |
| CC(C)c1ccc(-c2nn[nH]n2)cc1 | 23% (active) |
| O=[N+]([O-])c1cccc(/C([O-])=C(/C(=S)Nc2ccccc2F)[n+]2ccccc2)c1 | 44.3% (active) |
| O=C(NCc1cccs1)C1CCN(S(=O)(=O)c2ccc(Cl)cc2)CC1 | 8.38% |
| Cc1nc(-c2ccc(Cl)cc2)sc1C(=O)NN | 0.842% |
| Cc1ccc(S(=O)(=O)NCC(=O)N2CCN(c3ccccn3)CC2)cc1 | -5.16% |
| COc1ccc(CCNC(=O)CSc2nc(-c3ccc(OC)c(OC)c3)ccc2C#N)cc1 | -0.296% |
| O=c1o[nH]c(-c2ccccc2)c1N=Nc1c(F)cccc1Cl | 6.23% |
| Cn1c(NC(=O)c2ccc3c(c2)OCO3)cc(=O)n(C)c1=O | -4.72% |
| CCOc1ccc(NC(=O)CCNC(=O)c2ccc(Br)cc2)cc1 | 17.2% |
| COc1ccc(NC(=O)c2ccco2)cc1NC(=O)c1ccc(C#N)cc1F | 1.08% |
| Cc1nnc(NC(=O)C(c2ccccc2)c2ccccc2)s1 | -6.29% |

Reference: PubChem BioAssay AID2314 (National Center for Advancing Translational Sciences (NCATS), 2010)
